Data published in PubChem BioAssay AID588689 (Southern Research Specialized Biocontainment Screening …, 2011).
About 1,000 (0.29%) of roughly 340,000 compounds were called active. No stated cut-off is given here; in the data, inconclusive means inhibition above about 29% without an active follow-up result; inactive means below that. These entries were drawn from the full list. Measured potencies and affinities stand elsewhere.

Target: Genome polyprotein (Dengue virus type 2 (strain 16681-PDK53)) (UniProt P29991)
Assay: Dengue-2 NS5 methyltransferase inhibitors, primary screen, biochemical, confirmation dose response (AID 588689)
Conditions: Dengue-2 NS5 methyltransferase capping enzyme assay, at 25 µM, stronger effect = higher value
[1] = measured here: pilot screen replicate inhibition

| Structure (SMILES) | inhibition | inhibition [1] |
| --- | --- | --- |
| CCCCOc1ccc(-c2cnc3ccccc3n2)cc1 | 1.6% (inactive) |  |
| Cc1cc(N2CCC(C(=O)NCC3CC3)CC2)nc(-c2ccccc2)n1 | -10.6% (inactive) |  |
| COC(=O)N(C)C[C@H]1OCc2cnnn2CCCC(=O)N([C@@H](C)CO)C[C@@H]1C | 0% (inactive) |  |
| CC1=NOC(=O)/C1=C\c1ccc(-c2ccccc2Br)o1 | 3.96% (inactive) |  |
| CC1=NOC(=O)/C1=C/c1ccc(-c2ccc(Cl)cc2)o1 | 19% (inactive) |  |
| CC1=NOC(=O)/C1=C\c1ccc(-c2cccc(Cl)c2)o1 | 6.14% (inactive) |  |
| CC(C)N1C(=O)S/C(=C\c2ccc(-c3ccc(Cl)c(C(=O)O)c3)o2)C1=O | 9.54% (inactive) |  |
| CC1(C)OC(=O)C(=Cc2ccc(-c3ccc(Cl)c(C(=O)O)c3)o2)C(=O)O1 | -35.6% (inactive) |  |
| CC1=NOC(=O)/C1=C\c1ccc(-c2ccc(Br)cc2)o1 | 24.5% (inactive) |  |
| CC(=O)N(c1ccccc1)c1nc2ccccc2s1 | -3.1% (inactive) |  |
| O=C(CNCc1ccccc1Cl)Nc1ccc(C(=O)N2CCCCC2)cc1 | -14.1% (inactive) |  |
| CNC(=O)c1ccsc1NC(=O)CS(=O)(=O)c1ccc(F)cc1 | -0.55% (inactive) |  |
| CCN1CCN(CCCN(Cc2ccco2)C(=S)Nc2cccc(Cl)c2C)CC1 | 5.26% (inactive) |  |
| Nc1cc(=O)[nH]c(SCC(=O)Nc2cccnc2Cl)n1 | 11.6% (inactive) |  |
| O=C1OC(c2ccccc2)=N/C1=C/c1cccc(OC(=O)c2cccs2)c1 | 6.35% (inactive) |  |
| COc1cccc(/C=C2\CCc3ccccc3C2=O)c1 | 1.96% (inactive) |  |
| COc1ccc(-n2c(C)cc(/C=C3\C(=O)NN(c4ccccc4)C3=O)c2C)cc1 | 3.87% (inactive) |  |
| N#C/C(=C\c1cccc(OC(=O)c2cccs2)c1)C(N)=O | -25% (inactive) |  |
| COc1cc(C=C2C(=O)c3ccccc3C2=O)cc(OC)c1 | 18% (inactive) |  |
| Cc1cc(/C=C2\C(=O)NN(c3ccccc3)C2=O)c(C)n1-c1ccccc1O | 2.89% (inactive) |  |
| COc1cc(/C=C2/C(=O)NN(c3ccccc3)C2=O)cc(Br)c1O | -40.3% (inactive) |  |
| O=C1NN(c2ccc(Br)cc2)C(=O)/C1=C\c1ccc(O)cc1O | -25.4% (inactive) |  |
| COc1cccc(/C=C2/NC(=O)N(CC(=O)Nc3ccc(C)cc3)C2=O)c1OCc1cccc(C(=O)O)c1 | -3.96% (inactive) |  |

| Structure (SMILES) | inhibition | inhibition [1] |
| --- | --- | --- |
| Cc1ccc2nc(-c3ccccc3)cc(C(=O)N3CCc4ccccc4C3)c2c1 | -5.47% (inactive) |  |
| NC(N)=N/N=C/c1ccc(OCc2ccccc2Cl)cc1 | -0.7% (inactive) |  |
| Cc1ccc(-c2nc3c(c(=O)c4ccccc4n3C)c(=O)n2-c2ccc(F)cc2)cc1 | 0.78% (inactive) |  |
| CCc1ccc(C(=O)C(C)OC(=O)c2nc3nc(C)cc(C)n3n2)cc1 (stereo not given) | -7.33% (inactive) |  |
| COc1cc(/C=C2/C(=O)NN(c3ccc(F)cc3)C2=O)cc(Cl)c1O | -28% (inactive) |  |
| O=C1NN(c2ccccc2)C(=O)C1=Cc1ccccc1 | 25.9% (inactive) |  |
| O=C1NN(c2ccccc2)C(=O)/C1=C\c1ccccc1 | 8.92% (inactive) |  |
| C#CCOc1ccc(/C=C2/C(=O)NN(c3ccc(F)cc3)C2=O)cc1OC | 14.3% (inactive) |  |
| COc1ccc2oc(C(=O)OCC(=O)N(C)C3CCS(=O)(=O)C3)c(C)c2c1 (stereo not given) | -8.65% (inactive) |  |
| O=C(CNC(=O)c1ccc(F)cc1)N/N=C/c1cn[nH]c1-c1ccccc1 | -12.6% (inactive) |  |
| CN(CC(=O)Nc1ccc(F)cc1)C(=O)CSc1nncs1 | -2.59% (inactive) |  |
| CCCCC(=O)Nc1nnc(-c2ccco2)o1 | 1.48% (inactive) |  |
| CCNS(=O)(=O)c1ccc(NC(=O)Nc2ccc3c(c2)OCO3)cc1 | -8.45% (inactive) |  |
| Cc1c(F)cccc1NS(=O)(=O)c1ccc2c(c1)c(C)cc(=O)n2C | -4.58% (inactive) |  |
| O=C1C(Cl)=C(NCCN2CCOCC2)C(=O)c2ccccc21 | 4.52% (inactive) |  |
| NC(=O)C1CCN(C2=C(NS(=O)(=O)c3ccccc3)C(=O)c3ccccc3C2=O)CC1 | 0.77% (inactive) |  |
| NC(=O)C1CCN(C2=C(NS(=O)(=O)c3ccc(Cl)cc3)C(=O)c3ccccc3C2=O)CC1 | 7.95% (inactive) |  |
| O=C1C(Cl)=C(NCCCN2CCOCC2)C(=O)c2ccccc21 | 17% (inactive) |  |
| O=C1C(Cl)=C(N2CCN(c3ccccc3[N+](=O)[O-])CC2)C(=O)c2ccccc21 | 3.21% (inactive) |  |
| CN1CCN(C2=C(NS(=O)(=O)c3ccccc3)C(=O)c3ccccc3C2=O)CC1 | 7.03% (inactive) |  |
| Cc1ccc(C=NNc2ccc([N+](=O)[O-])cn2)cc1 | -5.44% (inactive) |  |
| O=S(=O)(c1cc(Cl)ccc1Cl)N1CC2CCCN2c2ccc(C(F)(F)F)cc21 (stereo not given) | -10.5% (inactive) |  |
| Cc1ccc2cc(CCNC(=O)c3cccc([N+](=O)[O-])c3)c(=O)[nH]c2c1C | 2.58% (inactive) |  |

| Structure (SMILES) | inhibition | inhibition [1] |
| --- | --- | --- |
| CCCn1c(=O)c2ccccc2n2c(SCC(=O)c3ccc(CC)cc3)nnc12 | -1.12% (inactive) |  |
| Cc1cc(CN2CCCC(CNC(=O)c3ccc(F)cc3)C2)cc(C)c1O (stereo not given) | -7.66% (inactive) |  |
| C=CCOc1cccc(C2C(C(=O)c3ccc(C)o3)=C(O)C(=O)N2Cc2ccncc2)c1 (stereo not given) | -1.6% (inactive) |  |
| CCCOc1ccc(C2C(C(=O)c3cc4ccccc4o3)=C(O)C(=O)N2c2cc(C)on2)cc1OC (stereo not given) | -3.55% (inactive) |  |
| CCCOc1ccc(C2C(C(=O)c3cc4ccccc4o3)=C(O)C(=O)N2c2cc(C)on2)cc1 (stereo not given) | 27.6% (inactive) |  |
| Cc1cc(N2C(=O)C(O)=C(C(=O)c3cc4ccccc4o3)C2c2cccc(Br)c2)no1 (stereo not given) | 5.32% (inactive) |  |
| COc1ccc(C2C(C(C)=O)=C(O)C(=O)N2c2ccccn2)cc1 (stereo not given) | 0.65% (inactive) |  |
| CCCOc1ccc(/C(O)=C2\C(=O)C(=O)N(c3ccccn3)C2c2ccccc2F)cc1C (stereo not given) | 22.2% (inactive) |  |
| C=CCOc1cccc(C2C(C(=O)c3ccc(C)o3)=C(O)C(=O)N2CCN(C)C)c1 (stereo not given) | -3.18% (inactive) |  |
| COc1cccc(C2C(C(=O)c3cc4ccccc4o3)=C(O)C(=O)N2c2cc(C)on2)c1 (stereo not given) | 11.6% (inactive) |  |
| COc1cc(C2CC(=O)Oc3cc(O)ccc32)cc(OC)c1OC (stereo not given) | 1.65% (inactive) | 3.63% |
| C=CCN1CCN(C(c2cc(OC)ccc2OC)c2nnnn2CC2CCCO2)CC1 (stereo not given) | 1.37% (inactive) |  |
| COc1ccc(-c2ccc(=O)n(Cc3ccccc3)n2)cc1 | -0.78% (inactive) |  |
| C=CCn1c(CC(C)(C)C)nc2ccccc21 | -5.1% (inactive) |  |
| Cc1ccc(S(=O)(=O)N2CCCN(C(=O)c3ccc(-n4nccc4C)cc3)CC2)cc1 | -5.13% (inactive) |  |
| CCOC(=O)C1CCCN(C(=O)/C(=C/c2ccco2)NC(=O)c2ccccc2)C1 (stereo not given) | -14.3% (inactive) |  |
| CC[n+]1c(/C=C(\C)OC)sc2ccccc21 | 2.92% (inactive) |  |
| O=C(COC(=O)/C=C/c1ccccc1Cl)NC(=O)NC1CCCC1 | -7.24% (inactive) |  |
| COCCNC(=O)CN1C(=O)CSc2ccc(S(=O)(=O)N3CCOCC3)cc21 | 0.89% (inactive) |  |
| COc1ccc(C(=O)N2CCN(c3ccc(NC(=O)c4ccco4)cc3)CC2)cc1 | 0% (inactive) |  |
| CC1(C)CC(=O)c2c(O)cc(O)cc2O1 | -4.17% (inactive) |  |
| COc1cc(O)c2c(c1)OC(C)(C)CC2=O | -2.94% (inactive) |  |
| N#CCCN(C(=O)COC(=O)CNS(=O)(=O)c1ccc2ccccc2c1)c1ccccc1 | 1.1% (inactive) |  |

| Structure (SMILES) | inhibition | inhibition [1] |
| --- | --- | --- |
| N#CCc1ccc(NC(=O)Cn2c(=O)oc3ccccc32)cc1 | -3.26% (inactive) | -4.87% |
| COc1ccc(S(=O)(=O)N2CCCC2)c(Cl)c1Cl | -8.19% (inactive) |  |
| CC1CCc2c(sc(NC(=O)c3ccccc3C(=O)O)c2C#N)C1 (stereo not given) | -0.74% (inactive) |  |
| COc1ccc(OC)c(-c2cc(C(=O)Nc3sc4c(c3C#N)CCC(C)C4)c3ccccc3n2)c1 (stereo not given) | -5.61% (inactive) |  |
| COc1ccc(-c2cc(C(=O)Nc3sc4c(c3C#N)CCCC4)c3ccccc3n2)cc1OC | -4.06% (inactive) |  |
| CCC1CCc2c(sc(NC(=O)C3CC=CCC3C(=O)O)c2C#N)C1 (stereo not given) | 27.5% (inactive) |  |
| N#Cc1c(NC(=O)C2CC=CCC2C(=O)O)sc2c1CCCCCC2 (stereo not given) | 5.78% (inactive) |  |
| CCC(C)(C)C1CCc2c(sc(NC(=O)c3ccoc3C)c2C(N)=O)C1 (stereo not given) | -3.22% (inactive) |  |
| CCOc1ccc(-c2cccc(NC(=O)COc3ccc(Cl)cc3)c2)nn1 | -5.43% (inactive) |  |
| COc1ccc(/C=C/C(=O)c2cc(Br)ccc2O)cc1OC | 0.78% (inactive) |  |
| Cc1cccc(-n2nnnc2SCC(=O)Nc2cccc(S(N)(=O)=O)c2)c1 | 0% (inactive) |  |
| Cc1ccc(NC(=S)NCC2CCCO2)cc1 (stereo not given) | -18% (inactive) |  |
| C[C@H](CO)N1C[C@H](C)[C@@H](CN(C)Cc2ccc(C(=O)O)cc2)Oc2c(NS(=O)(=O)c3cccs3)cccc2C1=O | 2.31% (inactive) | -3.33% |
| CC1(C)CC(=O)C(C#N)=C(NCCCO)C1 | -3.49% (inactive) |  |
| CC(C)=NNC1=NC(C)(C)Cc2ccccc21 | 3.83% (inactive) |  |
| C=CCOC(=O)C(=O)/C=C/c1csc2ccccc12 | 23.7% (inactive) |  |
| O=C1NC(=O)/C(=C/c2ccccc2Cl)N1 | -5.96% (inactive) |  |
| O=C1NC(=S)NC1=Cc1ccc(Cl)cc1Cl | -0.78% (inactive) |  |
| O=Cc1c(Cl)cccc1Cl | 0% (inactive) |  |
| O=C1Nc2ccccc2/C1=C/c1ccccc1Cl | -2.65% (inactive) |  |
| O=C1NC(=S)NC(=O)C1=Cc1ccccc1C(=O)O | 1.94% (inactive) |  |
| C/C=C/C=C\C(=O)Nc1cccc(C2=NOC3(C2)C[C@H](C(N)=O)N(C(=O)/C=C/C)C3)c1 (stereo not given in full) | -9.17% (inactive) |  |
| CCOC(=O)c1c(S(=O)(=O)N(C)C2CCCCC2)c(C)n(C)c1C | -7.99% (inactive) |  |
